The full ranking holds about 1,900 compounds; the median of “excess over highest single agent (ExcessHSA) synergy score, 6x6 matrix” is about -83, and the lowest 2% start at about -370. This is one part of a sample in which the lowest values are shown more often than they occur.

This assay relates to NCI-H446. The assay is described as follows: excess over highest single agent (ExcessHSA) synergy score, 6x6 matrix; higher = less synergy (more negative = stronger synergy). The conditions noted are these: 72 h; CellTiter-Glo viability.
In the case of `CN1c2ccccc2C(=O)N2CCc3c([nH]c4ccccc34)[C@@H]21` + Cc1sc2c(c1C)C(c1ccc(Cl)cc1)=N[C@@H](CC(=O)OC(C)(C)C)c1nnc(C)n1-2 [NCGC00250412-19], the “excess over highest single agent” value was -226.

As for `O=C1NC(=O)/C(=C/c2cccc(C(F)(F)F)c2)S1` + Cc1sc2c(c1C)C(c1ccc(Cl)cc1)=N[C@@H](CC(=O)OC(C)(C)C)c1nnc(C)n1-2 [NCGC00250412-19], the “excess over highest single agent” value turned out to be 75.6.

Consider `Cn1c2cc([S+](C)[O-])sc2c2cnn(Cc3cccc(N)c3)c(=O)c21` (centres undefined) + Cc1sc2c(c1C)C(c1ccc(Cl)cc1)=N[C@@H](CC(=O)OC(C)(C)C)c1nnc(C)n1-2 [NCGC00250412-19], for which the “excess over highest single agent” value is -110.

With `CN(c1ncccc1CNc1nc(Nc2ccc3c(c2)CC(=O)N3)ncc1C(F)(F)F)S(C)(=O)=O` + Cc1sc2c(c1C)C(c1ccc(Cl)cc1)=N[C@@H](CC(=O)OC(C)(C)C)c1nnc(C)n1-2 [NCGC00250412-19], the “excess over highest single agent” value was -151.

Turning to `CS(=O)(=O)c1cccc(CNc2nc(Nc3ccc4c(c3)CCC(=O)N4)ncc2C(F)(F)F)c1` + Cc1sc2c(c1C)C(c1ccc(Cl)cc1)=N[C@@H](CC(=O)OC(C)(C)C)c1nnc(C)n1-2 [NCGC00250412-19], the “excess over highest single agent” value was determined as 58.6.

For the compound `CC(=O)NCC(=O)N1[C@@H]2CC[C@H]1c1ccc(Nc3ncc(C(F)(F)F)c(NC4CCC4)n3)cc12` + Cc1sc2c(c1C)C(c1ccc(Cl)cc1)=N[C@@H](CC(=O)OC(C)(C)C)c1nnc(C)n1-2 [NCGC00250412-19], the “excess over highest single agent” value is -534.

Take `COC(=O)c1ccc2c(C(=Nc3ccc(N(C)C(=O)CN4CCN(C)CC4)cc3)c3ccccc3)c(O)[nH]c2c1` + Cc1sc2c(c1C)C(c1ccc(Cl)cc1)=N[C@@H](CC(=O)OC(C)(C)C)c1nnc(C)n1-2 [NCGC00250412-19]: the “excess over highest single agent” value was -229.

`CCS(=O)(=O)Nc1ccc2[nH]c(O)c(C(=Nc3ccc(CN4CCCCC4)cc3)c3ccccc3)c2c1` + Cc1sc2c(c1C)C(c1ccc(Cl)cc1)=N[C@@H](CC(=O)OC(C)(C)C)c1nnc(C)n1-2 [NCGC00250412-19]: the “excess over highest single agent” value is -393.

Regarding `CNC(=O)c1ccc2c(C(=Nc3cccc(CN(C)C)c3)c3ccccc3)c(O)[nH]c2c1` + Cc1sc2c(c1C)C(c1ccc(Cl)cc1)=N[C@@H](CC(=O)OC(C)(C)C)c1nnc(C)n1-2 [NCGC00250412-19], the “excess over highest single agent” value was 93.9.

In the case of `COc1ccc(-c2ccc3ncc4c(c3c2)n(-c2ccc(N3CCNCC3)c(C(F)(F)F)c2)c(=O)n4C)cn1` + Cc1sc2c(c1C)C(c1ccc(Cl)cc1)=N[C@@H](CC(=O)OC(C)(C)C)c1nnc(C)n1-2 [NCGC00250412-19], the “excess over highest single agent” value was -20.2.

Consider `COc1cc(C(C)C)c(Oc2cnc(NC(CO)CO)nc2N)cc1I` + Cc1sc2c(c1C)C(c1ccc(Cl)cc1)=N[C@@H](CC(=O)OC(C)(C)C)c1nnc(C)n1-2 [NCGC00250412-19], for which the “excess over highest single agent” value is -119.

In the case of `OCc1ccc(-c2ccc(-c3ccc(CO)s3)o2)s1` + Cc1sc2c(c1C)C(c1ccc(Cl)cc1)=N[C@@H](CC(=O)OC(C)(C)C)c1nnc(C)n1-2 [NCGC00250412-19], the “excess over highest single agent” value was found to be 33.9.

Turning to `C/C=C1\NC(=O)[C@H]2CSSCC/C=C/[C@H](CC(=O)N[C@H](C(C)C)C(=O)N2)OC(=O)[C@H](C(C)C)NC1=O` + Cc1sc2c(c1C)C(c1ccc(Cl)cc1)=N[C@@H](CC(=O)OC(C)(C)C)c1nnc(C)n1-2 [NCGC00250412-19], the “excess over highest single agent” value is -38.7.

Regarding `O=C1[C@H](Cc2ccc(O)cc2)N2C(=O)CCN(C(=O)NCc3ccccc3)[C@H]2CN1Cc1cccc2ccccc12` + Cc1sc2c(c1C)C(c1ccc(Cl)cc1)=N[C@@H](CC(=O)OC(C)(C)C)c1nnc(C)n1-2 [NCGC00250412-19], the “excess over highest single agent” value was -294.

With `O=C(NOC[C@H](O)CO)c1ccc(F)c(F)c1Nc1ccc(I)cc1F` + Cc1sc2c(c1C)C(c1ccc(Cl)cc1)=N[C@@H](CC(=O)OC(C)(C)C)c1nnc(C)n1-2 [NCGC00250412-19], the “excess over highest single agent” value is -276.

On to `Cn1c(=O)c2c(ncn2CC(O)CO)n(C)c1=O` (centres undefined) + Cc1sc2c(c1C)C(c1ccc(Cl)cc1)=N[C@@H](CC(=O)OC(C)(C)C)c1nnc(C)n1-2 [NCGC00250412-19], for which the “excess over highest single agent” value is -73.2.

In the case of `Cn1c(=O)c(F)c(Nc2ccc(I)cc2F)c2c(=O)n(C[C@@H](O)CO)cnc21` + Cc1sc2c(c1C)C(c1ccc(Cl)cc1)=N[C@@H](CC(=O)OC(C)(C)C)c1nnc(C)n1-2 [NCGC00250412-19], the “excess over highest single agent” value was -396.

For `O=C(C=Cc1ccc(C=CC(=O)Nc2ccc(C3=NCCN3)cc2)cc1)Nc1ccc(C2=NCCN2)cc1` + Cc1sc2c(c1C)C(c1ccc(Cl)cc1)=N[C@@H](CC(=O)OC(C)(C)C)c1nnc(C)n1-2 [NCGC00250412-19], the “excess over highest single agent” value is -46.7.

As to `CC(C)C(=O)Nc1ncc(-c2cc(C(F)F)nn2-c2c(Cl)cccc2Cl)s1` + Cc1sc2c(c1C)C(c1ccc(Cl)cc1)=N[C@@H](CC(=O)OC(C)(C)C)c1nnc(C)n1-2 [NCGC00250412-19], the “excess over highest single agent” value is -105.

With `COc1ccc(-c2nc(N3CCOCC3)c3sc(CN(C)c4ncc(C(=O)NO)cn4)cc3n2)cn1` + Cc1sc2c(c1C)C(c1ccc(Cl)cc1)=N[C@@H](CC(=O)OC(C)(C)C)c1nnc(C)n1-2 [NCGC00250412-19], the “excess over highest single agent” value was -105.

On to `c1ccc2c(Cc3c[nH]c4ccccc34)c[nH]c2c1` + Cc1sc2c(c1C)C(c1ccc(Cl)cc1)=N[C@@H](CC(=O)OC(C)(C)C)c1nnc(C)n1-2 [NCGC00250412-19], for which the “excess over highest single agent” value was -83.3.

As for `CCCS(=O)(=O)Nc1ccc(F)c(C(=O)c2c[nH]c3ncc(Cl)cc23)c1F` + Cc1sc2c(c1C)C(c1ccc(Cl)cc1)=N[C@@H](CC(=O)OC(C)(C)C)c1nnc(C)n1-2 [NCGC00250412-19], the “excess over highest single agent” value was -97.1.

Turning to `CCCS(=O)(=O)Nc1ccc(F)c(C(=O)c2c[nH]c3ncc(-c4ccc(Cl)cc4)cc23)c1F` + Cc1sc2c(c1C)C(c1ccc(Cl)cc1)=N[C@@H](CC(=O)OC(C)(C)C)c1nnc(C)n1-2 [NCGC00250412-19], the “excess over highest single agent” value is -108.

With `CCCCOc1c(C(=O)c2c(F)cc(C)cc2F)c[nH]c2nncc1-2` + Cc1sc2c(c1C)C(c1ccc(Cl)cc1)=N[C@@H](CC(=O)OC(C)(C)C)c1nnc(C)n1-2 [NCGC00250412-19], the “excess over highest single agent” value was -375.
